TEAD-YAP inh: TEAD-YAP interaction inhibition; HEK-TIYL cells, TEAD-Gal4/YAP UAS-luciferase luminescence; inhibition, % at 9.12 µM; AID 1259422; 1.4% of 640,000 active; in the data active = inhibition above about 32%;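 also: 0% = median of test compound wells and 100% = reference inhibitor wells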
FBW7 activator: activators of human E3 ligase FBW7. Q969H0. AlphaScreen FBW7–phospho-cyclin E peptide binding, activator screen. normalized activity (activation), % at 26.1 µM. 0.13% of 650,000 active; in the data active = normalized activity above about 1.9%;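 also: purified mutant Fbw7 with reduced substrate affinity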
GPR151 activ: activators of human GPR151. Q8TDV0. PathHunter beta-arrestin GPR151 cells, luminescence. activation, % at 11.2 µM. 1% of 650,000 active. AID 1508602; in the data active = activation above about 4.9%;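 also: 0% = median of compound wells and 100% = cells with positive control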
Target sequence (Q8TDV0 whole entry, looked up): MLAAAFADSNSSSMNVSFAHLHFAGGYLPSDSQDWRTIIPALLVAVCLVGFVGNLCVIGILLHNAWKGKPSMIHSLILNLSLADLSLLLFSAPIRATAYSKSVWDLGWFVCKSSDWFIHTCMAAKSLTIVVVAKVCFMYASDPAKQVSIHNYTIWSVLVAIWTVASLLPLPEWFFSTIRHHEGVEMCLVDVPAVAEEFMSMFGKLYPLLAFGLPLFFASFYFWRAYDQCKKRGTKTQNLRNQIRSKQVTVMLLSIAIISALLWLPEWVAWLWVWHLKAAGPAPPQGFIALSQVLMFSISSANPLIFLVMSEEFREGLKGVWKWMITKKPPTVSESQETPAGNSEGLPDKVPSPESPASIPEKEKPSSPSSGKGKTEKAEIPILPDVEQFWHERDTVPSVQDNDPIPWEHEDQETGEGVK
MITF inh: blocks human microphthalmia-associated transcription factor | O75030 | AlphaScreen MITF homodimerization, bead proximity signal | inhibition, % at 2.6 µM | 0.91% of 650,000 active | AID 1259374; in the data active = inhibition above about 50%;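 also: 0% = vehicle wells with protein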
MITF inh conf: confirmation of human MITF inhibitors. AID 1259372. shares compounds with MITF inh. 16% of 4,700 active. inhibition, % at 2.6 µM. AlphaScreen MITF homodimerization, biotin/His-MITF beads;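 active = inhibition above a cutoff derived from the DMSO control wells, cut at about 28% in these data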;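 also: 0% = MITF dimer wells with DMSO only; inhibitors lower the bead chemiluminescence by keeping MITF from dimerizing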
AS interf DR: AlphaScreen optical interference, dose response counter-screen. IC50, µM. 6% of 480 active. AlphaScreen optical interference counterscreen, cell-free. shares compounds with MITF inh; call rule not given here
AS interf ctr: counter-screen: compounds optically interfering with AlphaScreen. shares compounds with MITF inh. LysRS AlphaScreen counterscreen, signal interference, triplicate. inhibition, % at 2.6 µM. 7.6% of 4,700 active. AID 1259376;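 active = inhibition above a cutoff derived from the DMSO control wells, cut at about 30% in these data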
GPR151 conf act: human GPR151 activation, confirmation screen | shares compounds with GPR151 activ | GPR151 PathHunter beta-arrestin cells, luminescence, 90 min; % of EA-reagent control over plate median | activation, % at 11.2 µM | 6,700 tested, under 10 active | AID 1508609;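 active = mean percent activation across replicates above the confirmation screen cutoff of 4.91%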
GPR119 ag: counter-screen for GPR151 activators: effect on human GPR119; shares compounds with GPR151 activ; GPR119 PathHunter beta-arrestin cells, luminescence, 90 min; 0 = compound-well median, 100 = enzyme-acceptor control; activation, % at 11.2 µM; 0.3% of 6,700 active; AID 1508611;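 active = mean percent activation in the counterscreen above 29.09%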;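 also: counterscreen on off-target GPR119 to flag nonselective hits from the GPR151 activator screen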
Active calls of the source: *; ! = not active in a repeat. An excerpt weighted towards active compounds, which were near 3.5% of everything screened.

How did N#Cc1ccc(COC(=O)CCC(=O)c2cccs2)cc1 do in these assays?
TEAD-YAP inh: 4; FBW7 activator: 0; GPR151 activ: -1; MITF inh: 7

How did Cc1cc(C)nc(N/N=C/c2ccc(OC(=O)c3ccc(Br)o3)cc2)n1 do in these assays?
TEAD-YAP inh: -4; FBW7 activator: 0; GPR151 activ: -5; MITF inh: 0

What do the screens show for `COc1ccccc1Cc1noc(-c2cc(Cl)ccc2OC)n1`?
TEAD-YAP inh: 1; FBW7 activator: 0; GPR151 activ: 6.3*; MITF inh: 7; GPR151 conf act: 0; GPR119 ag: -3

Results for CCCCOc1ccc(S(=O)(=O)N2CC(C)OC(C)C2)cc1 (stereo unspecified) ?
TEAD-YAP inh: 8; FBW7 activator: 0; GPR151 activ: 0; MITF inh: 19

How did Cc1cc(O)c2c(c1)Cc1cccc(O)c1C2=O do in these assays?
TEAD-YAP inh: 2; FBW7 activator: 0; GPR151 activ: 5.4*; MITF inh: 116*; MITF inh conf: 115*; AS interf DR: >6.5; AS interf ctr: -25; GPR151 conf act: 1; GPR119 ag: -7

Results for Cn1nccc1Nc1cc(C(=O)NCCCN2CCCC2=O)ccn1 ?
TEAD-YAP inh: -8; FBW7 activator: 0; GPR151 activ: 0; MITF inh: 13

Results for CCN1CCSc2ccc(C(=O)NCC3CCCO3)cc21 (stereo unspecified) ?
TEAD-YAP inh: -5; FBW7 activator: 0; GPR151 activ: 8.1*; MITF inh: 6; GPR151 conf act: -1; GPR119 ag: -6

How did COc1cc(C(=O)N2CCN(Cc3ccccc3C(F)(F)F)CC2)cc(OC)c1OC do in these assays?
TEAD-YAP inh: 6; FBW7 activator: 0; GPR151 activ: 12*; MITF inh: 59*; MITF inh conf: 3; AS interf ctr: 10; GPR151 conf act: 1; GPR119 ag: 26

What do the screens show for `Cc1ccc(OCCCN2CCN(C)CC2)c([N+](=O)[O-])c1`?
TEAD-YAP inh: 11; FBW7 activator: 0; GPR151 activ: 5.2*; MITF inh: 76*; MITF inh conf: -7; AS interf ctr: -4; GPR151 conf act: 0; GPR119 ag: -6

Results for CCCN(CCC)S(=O)(=O)c1ccc(C)c(C)c1 ?
TEAD-YAP inh: 1; FBW7 activator: 1; GPR151 activ: -1; MITF inh: 4

What do the screens show for `CCOc1cc(C)c(S(=O)(=O)N2CCCC2)cc1C`?
TEAD-YAP inh: -5; FBW7 activator: 0; GPR151 activ: 6.7*; MITF inh: -32; GPR151 conf act: 0; GPR119 ag: -3

What do the screens show for `O=C1NC(=O)C(c2c[nH]c3ccccc23)=C1c1c[nH]c2ccccc12`?
GPR151 activ: 2; MITF inh: 8

What do the screens show for `Clc1ccccc1C(c1ccccc1)(c1ccccc1)n1ccnc1`?
TEAD-YAP inh: 0; FBW7 activator: 0; GPR151 activ: 6.9*!; MITF inh: -14; GPR151 conf act: 2; GPR119 ag: -12

What do the screens show for `COc1cc(N2CCN(S(=O)(=O)c3ccc4c(c3)OCCO4)CC2)nc(OC)n1`?
TEAD-YAP inh: 8; FBW7 activator: 0; GPR151 activ: 3; MITF inh: -2

How did O=C(COc1ccc(Cl)cc1Cl)Nc1ncn[nH]1 do in these assays?
TEAD-YAP inh: 42*; FBW7 activator: 0; GPR151 activ: 6.6*; MITF inh: 13; GPR151 conf act: 3; GPR119 ag: -13

How did O=C(Nc1cccc(Cl)c1Cl)c1ccccc1[N+](=O)[O-] do in these assays?
TEAD-YAP inh: -6; FBW7 activator: 0; GPR151 activ: 0; MITF inh: -12

What do the screens show for `Cc1cccc(S(=O)(=O)Nc2cccc(-c3cn4cccc(C)c4n3)c2)c1`?
TEAD-YAP inh: -5; FBW7 activator: 0; GPR151 activ: 1; MITF inh: 16

Results for C=CCC1(CC=C)CCCCN1C(=O)CC1C(=O)NCCN1Cc1ccoc1 (stereo unspecified) ?
TEAD-YAP inh: 2; FBW7 activator: 0; GPR151 activ: 6.4*; MITF inh: 80*; MITF inh conf: 0; AS interf ctr: -1; GPR151 conf act: 0; GPR119 ag: -9

What do the screens show for `CCn1nccc1C(=O)Nc1nc(-c2cccc3ccccc23)cs1`?
TEAD-YAP inh: 8; FBW7 activator: 0; GPR151 activ: 1; MITF inh: 1

What do the screens show for `O=C(NCCO)C(=O)NCC(c1cccs1)S(=O)(=O)c1ccccc1` (stereo unspecified)?
TEAD-YAP inh: -1; FBW7 activator: 0; GPR151 activ: 4.9*; MITF inh: 2; GPR151 conf act: 0; GPR119 ag: -12

How did N#CCC(=O)NCCOc1ccccc1 do in these assays?
TEAD-YAP inh: 4; FBW7 activator: 0; GPR151 activ: 8.6*; MITF inh: 11; GPR151 conf act: 1; GPR119 ag: 1

What do the screens show for `Cc1ccc(C(C)C)c(OCCCCn2ccnc2)c1`?
TEAD-YAP inh: -1; FBW7 activator: 0; GPR151 activ: 1; MITF inh: 20

How did C=CCNCCOCCOc1ccc(OCC)cc1 do in these assays?
TEAD-YAP inh: 15; FBW7 activator: 2; GPR151 activ: 6.0*; MITF inh: 51*; MITF inh conf: 49*; AS interf DR: >6.5; AS interf ctr: 7; GPR151 conf act: 1; GPR119 ag: 1

Results for CCC(C)NCCOCCOc1ccc(Br)cc1 (stereo unspecified) ?
TEAD-YAP inh: 4; FBW7 activator: 0; GPR151 activ: 1; MITF inh: 26

What do the screens show for `C=CCOC(=O)C1=C(C)N2CCSC2=C(C#N)C1c1ccco1` (stereo unspecified)?
TEAD-YAP inh: -12; FBW7 activator: 0; GPR151 activ: 5.1*; MITF inh: 6; GPR151 conf act: 2; GPR119 ag: 7

How did O=C(Cn1cncn1)N/N=C/c1ccccc1Cl do in these assays?
TEAD-YAP inh: 1; FBW7 activator: 0; GPR151 activ: 1; MITF inh: 12

What do the screens show for `CCCCOC(=O)C1C2C=CC3(CN(C4CCCCC4)C(=O)C13)O2` (stereo unspecified)?
TEAD-YAP inh: 2; FBW7 activator: 0; GPR151 activ: 5.8*; MITF inh: 11; GPR151 conf act: 1; GPR119 ag: 1

Screening data from PubChem BioAssay.
